In the library only some 21% were active in any assay of this set; here they are far more common.
Shiga toxin inh: inhibitors of Shiga toxin in Vero cells; Vero cells, Shiga toxin protein synthesis inhibition reporter; inhibition, % at 38.7 µM; actives 9.2% (n = 290,000); AID 2315; in the data active = inhibition mostly above about 28%, no sharp cut-off; inactive = mostly below about 43%; also: 0% is about no effect
SARS PLP yeast: SARS-CoV PLP inhibition in yeast | Potency, µM (titrated, usually from 32.9 µM), for the others: at the highest dose activity, positive = growth rescue, usual class: activators | S. cerevisiae expressing SARS-CoV PLpro, growth rescue | actives 0.19% (n = 330,000) | AID 485353; also: potency is read from the fitted curve at half-maximal effect; 0% is about no effect; nearly all actives have a fitted effect of over 55% in size
Pf growth 96h: P. falciparum growth inhibition at 96 hours. actives 6.9% (n = 320,000). P. falciparum luciferase reporter growth, 96 h. Potency, µM (series often up to 28.7 µM), for the others: at the top dose activity change, negative = inhibition, actives largely listed as inhibitors; active = well fitted inhibition curve with a large enough effect; inconclusive = small, poorly fitted or top-dose-only effect, or another doubt; inactive = no such curve, though single readings can be large or run the other way; also: potency is read from the fitted curve at half-maximal effect; % is scaled to controls: 0 for no effect and ±100 for the full control effect
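Delayed-death screen, second-generation endpoint: infected erythrocytes, 2% hematocrit, 0.05% parasitemia final; 96 hours at 37 C, 5% CO2; luciferase detection reagent; luminescence decrease equals reduced growth.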
Cycloheximide cs: counter-screen for Shiga toxin inhibitors: cycloheximide protein synthesis inhibition; actives 12% (n = 300,000); max response, %; cell reporter, cycloheximide protein synthesis inhibition counterscreen; in the data active = max response mostly above about 13%, no sharp cut-off; inactive = mostly below about 14%; also: read at 38.3 µM for the half of the compounds with a filed dose; 0% is about no effect
Pf growth 48h: P. falciparum growth inhibition at 48 hours (one generation); Potency, µM (series often up to 28.7 µM), without a hit: top-dose activity change, negative = inhibition, actives largely listed as inhibitors; AID 504832; actives 5.9% (n = 310,000); P. falciparum luciferase growth in erythrocytes, 48 h; active = well fitted inhibition curve with a large enough effect; inconclusive = small, poorly fitted or top-dose-only effect, or another doubt; inactive = no such curve, though single readings can be large or run the other way; also: potency is read from the fitted curve at half-maximal effect; % is scaled to controls: 0 for no effect and ±100 for the full control effect
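Erythrocytes infected with P. falciparum carrying an integrated firefly luciferase reporter (2% hematocrit, 0.1% parasitemia final) were exposed to compounds in RPMI 1640 with 0.5% Albumax at 37 C, 5% CO2. Growth inhibition was scored as reduced luminescence.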
NS1 inh: influenza NS1 inhibition; AID 2326; actives 0.4% (n = 270,000); Potency, µM (titrated, usually from 46.1 µM), without a hit: top-dose activity, positive = more growth; also: potency is read from the fitted curve at half-maximal effect; actives are rising curves; nearly all actives have a fitted effect of over 50% in size
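Growth recovery, yeast-based: influenza A NS1 expressed in S. cerevisiae causes slow growth, and suppressors are detected by OD600. The parent strain without NS1 is used as positive control.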
* marks the source's active call; other numbers are inactive results; ? = inconclusive; nt = no result shown; [ ] = remark or other dose. Unless noted, calls follow the shape of the full dose curve.

SMILES	Shiga toxin inh	SARS PLP yeast	Pf growth 96h	Cycloheximide cs	Pf growth 48h	NS1 inh
COc1ccc(-c2sc(Nc3ccccc3)n[n+]2-c2ccccc2)cc1Br	nt	2.5%	?	nt	?	nt
O=C(/C=C/c1ccco1)NC(=S)Nc1ccccc1N1CCCC1	14.1	0.4%	43.1%	-1.9	2.62µM*	1.6%
O=C(CN1CCCc2ccccc21)NCCc1ccc(F)cc1	10.8	-4.9%	?	3.4	6.2%	nt
COc1ccc(N2C3=C(C(=O)CC(C)(C)C3)C(c3cnn(C)c3)C3=C2CC(C)(C)CC3=O)cc1	-6.3	0.3%	4.15µM*	-2.3	7.38µM*	1.5%
Clc1ccc(C(c2ccccc2)N2CCN(c3ccccn3)CC2)cc1 (stereo not drawn)	0.5	-2.2%	6.57µM*	7.4	?	-4.8%
CC(=O)Nc1ccc(NC(=O)CSc2ccc3nnc(-c4ccccn4)n3n2)cc1	-5.2	0.4%	0.4%	0.6	2.0%	3.8%
c1ccc(SCCN2CCN(c3ccccc3)CC2)cc1	44.9	-1.4%	-13.2%	12.8*	29.4%	-9.4%
O=C(OCC(=O)N1CCc2ccccc21)c1ccccn1	51.5	-1.9%	?	31.7*	30.8%	-2.3%
CCOc1ccc(N2C(=O)/C(=C/c3ccccc3)N=C2SC)cc1	41.4	-0.3%	40.4%	13.6	154.9%	nt
COc1ccc(Cl)cc1C(=O)Nn1cnnc1	-13.1	-0.1%	?	1.4	-3.2%	8.2%
CCCc1nnc(NC(=O)CCC(=O)N2CCN(S(=O)(=O)c3ccc(C)cc3)CC2)s1	53.0*	0.6%	-4.6%	21.0	-24.5%	10.7%
O=C1/C(=C/N(C(=O)c2ccco2)c2ccc(Cl)cc2)Sc2ccccc21	90.9*	-11.9%	0.0%	39.2*	92.2%	-18.8%
O=C(NC(=S)Nc1ccc(Br)c(Cl)c1)C1CC1	32.2*	?	?	25.5*	-1.2%	-2.8%
O=C(CCNC(=O)c1ccc([N+](=O)[O-])cc1)Nc1nccs1	-4.6	0.1%	4.3%	-2.5	6.4%	6.5%
CCc1noc(C)c1C(=O)OCC(=O)c1ccccc1OC	30.2	-3.2%	?	3.4	3.5%	-6.9%
CON(C)S(=O)(=O)c1cccc(C(=O)Nc2ccc(S(=O)(=O)NC3=NCCCCC3)cc2)c1	nt	-2.1%	?	nt	?	nt
CC(C(=O)N1CCc2ccccc21)N1CCN(S(=O)(=O)c2cccs2)CC1 (stereo not drawn)	nt	0.4%	?	nt	?	nt
CCc1cccc(NC(=O)Cn2cccc2)c1	15.9	6.2%	4.65µM*	15.4	72.1%	-11.5%
CN(C)S(=O)(=O)c1ccc(N2CCCC2)c(C(=O)NNC(=O)COc2cccc(F)c2)c1	nt	-1.3%	7.6%	nt	-8.1%	nt
CC1(C)CC(=O)C2=C(C1)N(c1ccccc1)C(N)=C(C#N)C2c1ccccc1 (stereo not drawn)	-4.2	-8.3%	?	-3.7	?	8.3%
O=C(OCc1nnc(-c2ccccc2)o1)c1ccc(S(=O)(=O)NCc2ccco2)cc1	2.3	-2.5%	?	0.8	22.6%	-17.4%
NS(=O)(=O)c1ccc(NC(=O)C2Cc3ccccc3C(=O)O2)cc1 (stereo not drawn)	-12.2	3.0%	-2.4%	0.9	15.6%	1.4%
O=c1cc(N2CCCCC2)c(-c2ccccc2)nn1Cc1ccccc1Cl	-12.2	-8.0%	2.62µM*	-2.9	3.29µM*	-68.8%
CCCNC(=O)c1ccc2c(=O)c(O)c(-c3ccc(F)cc3)[nH]c2c1	-4.3	12.6µM*	?	-0.9	-8.9%	-1.9%
Cc1ccc(C(C)C)c(OCC(=O)Nc2ccc3c(c2)nc(CN2CCCC2)n3C)c1	12.8	0.7%	13.1µM*	4.9	nt	5.9%
SMILES	Shiga toxin inh	SARS PLP yeast	Pf growth 96h	Cycloheximide cs	Pf growth 48h	NS1 inh
COc1cc(Br)c(C(C)NC(=O)c2cccc(Br)c2)cc1OC (stereo not drawn)	-11.5	0.6%	1.65µM*	-1.1	1.85µM*	-8.5%
COc1c(Cl)cc(Cl)cc1CNCCO	-6.1	-2.0%	71.0%	9.5	-4.7%	-0.2%
COc1ccc(-c2cc(C(=O)N3CCN(c4ncccn4)CC3)c3ccccc3n2)cc1OC	nt	6.9%	-39.4%	nt	?	nt
O=C(NC(=S)NCc1ccccc1)c1ccccc1F	10.4	17.1%	13.9%	13.4	2.3%	4.7%
CCOC(=O)C1CCCCN1Cc1ccc(C(F)(F)F)cc1 (stereo not drawn)	-10.2	8.5%	9.28µM*	-4.1	nt	-10.3%
O=C1CCN(Cc2ccccc2)CCN1CCSc1ccccc1	41.0*	11.3%	146.6%	41.6*	125.3%	-1.6%
Cc1ccc(NC(=O)CSc2ncccn2)cc1S(=O)(=O)N1CCOCC1	nt	2.4%	nt	nt	nt	nt
CCOC(=O)NC(=O)CSc1nc(C)cc(C)c1C#N	16.8	-3.5%	9.28µM*	21.9	148.4%	-11.5%
CCCc1nnc(NC(=O)CCC(=O)N2CCN(CCOC(c3ccccc3)c3ccccc3)CC2)s1	-19.2	0.3%	?	1.4	10.4µM*	-7.9%
CN(C(=O)COc1ccccc1)c1nc(-c2ccc(F)cc2)cs1	-1.8	1.3%	44.1%	-2.7	-11.2%	nt
CCCCCCn1c2c(c(=N)c3c1CCC3)CCC2	-6.0	-6.2%	20.9%	-1.4	0.208µM*	-34.1%
Cc1nn(CC(=O)Nc2cccc(S(N)(=O)=O)c2)c(C)c1[N+](=O)[O-]	-2.2	12.0%	?	1.9	-0.2%	?
CCOC(=O)c1ccc(NC(=O)Cn2cccc2)cc1	27.4	?	?	24.9	34.7%	-12.8%
CCCc1[nH]n(-c2ccc(F)cc2)c(=O)c1C=NCC1CCCO1 (stereo not drawn)	-0.5	0.8%	-22.7%[5.75 µM]	-1.5	?	2.1%
Cc1ccc(C)c(CNS(=O)(=O)c2c(C)[nH]c(C)c2C(=O)N2CCCCC2)c1	-9.6	12.2%	4.1%	-10.7	-20.4%	-9.3%
CCN1CCS/C1=C/C=C/C1=[N+](CC)CCS1	7.7	-8.6%	0.657µM*	-1.8	0.738µM*	-3.5%
Cn1c(=O)cc(Nc2ccccc2)c2c(=O)n(-c3ccccc3)c(=O)n(-c3ccccc3)c21	-4.1	0.3%	4.65µM*	6.3	6.57µM*	4.3%
O=C(NC(=S)Nc1cccc2cc(O)ccc12)c1ccccc1Br	10.0	-3.8%	13.1µM*	5.6	-26.0%	9.3%
CN1CCCN(C(c2ccccc2)c2ccc(Cl)cc2)CC1 (stereo not drawn)	-17.2	-11.8%	6.75µM*	-2.7	13.5µM*	-4.3%
Cc1ccc[n+](CC2OCc3ccccc3CO2)c1	-15.5	1.0%	?	-1.8	?	0.8%
O=c1[nH]c2ccccc2nc1NCc1ccccc1	13.2	-0.5%	4.65µM*	10.4	22.8%	-11.9%
COc1ccc2nc(NCc3ccccc3)[nH]c2c1	86.3	5.8%	nt	23.6*	?	4.8%
CC1CCCN(C(=S)NC2CCCC2)C1 (stereo not drawn)	-6.6	0.8%	21.9%	0.6	23.3%	3.3%
COc1ccc(-n2cc(-c3ccc(Cl)cc3)[nH]c2=S)cc1	12.9	0.9%	?	13.1*	?	3.5%
CC(C(N)=O)N1C(=O)c2cccc3cccc1c23 (stereo not drawn)	-13.4	-2.9%	nt	-3.9	2.2%	10.6%
O=C(/C=C/c1ccco1)NC(=S)Nc1ccccc1N1CCOCC1	-13.8	19.3%	?	-2.7	13.1µM*	-120.5%
COC(=O)C1=C(c2cccc(OCc3ccccc3)c2)C[C@@H]2CC[C@H]1N2C(=O)NCCCc1ccccc1	nt	2.7%	?	nt	9.28µM*	nt
O=C(c1cc(-c2cccs2)nc2ccccc12)N1CCN(S(=O)(=O)c2cccc(F)c2)CC1	30.3*	-4.0%	nt	32.4*	?	-4.9%

Bioassay records: PubChem BioAssay, National Center for Advancing Translational Sciences (NCATS)
